# Source: PubChem BioAssay
# This is a sample that favours compounds with a hit; in the whole collection about 2% have one here.
# Platelet DG rel: platelet dense granule release activity. human platelet-rich plasma, SFLLRN dense granule ATP release, luminescence. inhibition, %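 (compounds screened at 7.5 µM in platelet-rich plasma)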. hit rate 0.22% among 300,000. AID 1663;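 active = mean replicate score, as percent of positive control, at or above 50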
# SKKanGAS inh: blocks kanamycin growth of S. pyogenes SKKanGAS strain; AID 1662; hit rate 1.3% among 300,000; inhibition, % at 7.5 µM; BacTiter-Glo, 6 h;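 active = mean replicate score, as percent of positive control median, at least 50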;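 also: strain carries kanamycin resistance gene driven by streptokinase promoter and grows in 40 µg/ml kanamycin; loss of luminescence reflects streptokinase promoter inhibition or plain growth inhibition; 0% = median of DMSO wells and 100% = positive control at its reference dose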
# Calb FLC: affects C. albicans growth with fluconazole; hit rate 0.57% among 300,000; C. albicans CaCi-2 (fluconazole-resistant clinical isolate) + fluconazole, Alamar Blue growth, 48 h; AID 1979; growth inhibition, % (test concentration not listed);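 active = growth inhibition above about 58% in most replicates, limit read from the data, passing the limit was not always enough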;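 also: all wells also contain fluconazole at 8 µg/ml as a sub-toxic cotreatment; 0% = median of DMSO wells and 100% = median of geldanamycin control wells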
# PolyA inhibitor: yeast polyadenylation inhibition. S. cerevisiae SKY197-pL101 polyadenylation reporter, beta-gal luminescence; efflux-impaired pdr1/pdr3 knockout yeast; score 100 = 6 SD above DMSO. activity score, % at 12 µM. hit rate 0.02% among 300,000;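 active = lowest replicate activity score at least 50, where 100 means six control SD above control mean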;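 also: yeast exposed to compound for 9 h at 30 °C; higher score means more reporter readthrough which indicates perturbed polyadenylation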
# Yeast superoxide: lowers age-related superoxide in aged yeast cells; S. cerevisiae aged cells, superoxide DHE fluorescence; active compounds read low; superoxide response (% of plate mean), % at 10 µM; hit rate 0.18% among 330,000; AID 2690;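 active = superoxide response under a set limit, about three screen SD below normal, cut at about 65% in these data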;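 also: yeast aged for seven days with compound at 30 °C before DHE staining; 100% = average MFI of all compound-treated wells on the plate with controls excluded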
# * hit, by the source's call; ? = inconclusive; · = no result given.
SMILES,Platelet DG rel,SKKanGAS inh,Calb FLC,PolyA inhibitor,Yeast superoxide
O=C(NNC1=Nc2cccc3cccc1c23)c1ccc(Br)cc1,8,114*,-4,-15,85
CNC(=O)c1[nH]cnc1C(=O)N[C@@H](Cc1ccccc1)C(=O)OC(C)(C)C,5,3,5,-7,101
Cc1ccccc1-c1nc(CN(Cc2c(C)nn(C)c2C)C2CC2)c(C)o1,-10,-5,-7,-7,83
O=C(COc1ccccc1)Nc1ccccc1N1CCCCC1,1,20,-3,-14,108
CN(C)S(=O)(=O)c1cccc(NC(=S)N/N=C/c2ccc(O)c(O)c2O)c1,-5,-16,77*,-16,·
C=CCOC(=O)C1=C(C)NC(SCC)=C(C#N)C1c1ccc(Cl)cc1 (stereo unspecified),·,76*,3,-20,93
O=C(Nc1nnc(-c2cccs2)o1)c1cc(-c2ccccc2)nc2ccccc12,5,92*,60,-4,109
CCNS(=O)(=O)c1ccc(CCC(=O)N2CCCC2)cc1,5,7,-8,5,102
Cc1[nH]n2c(=O)cc(C(C)(C)C)nc2c1-c1ccccc1,-4,89*,-2,-2,100
CC(C)C(=O)NC(c1ccccc1)c1cc([N+](=O)[O-])c2cccnc2c1O (stereo unspecified),3,84*,0,-10,111
COc1ccc(CN(C)C(=O)/C=C/c2ccc(S(=O)(=O)N3CCCCCC3)cc2)cc1,·,·,·,·,161
O=C(Nc1nnc(-c2ccccn2)o1)c1cccc(Br)c1,-1,67*,1,2,106
CC(C)(CNC(=O)c1cc(Cl)c(O)c(Cl)c1)N1CCCCC1,9,-2,-12,-23,113
COc1ccc(N2CCN(C(=O)c3ccccc3NS(=O)(=O)c3ccc(C)cc3)CC2)cc1,-1,2,25,27,100
COC(=O)c1sc(S(=O)(=O)Nc2ccc(Br)cc2)c(C(=O)OC)c1C,·,·,·,·,94
O=C(OCC(=O)N1CCN(C(=O)c2ccco2)CC1)c1cc(-c2cccc(Br)c2)nc2ccccc12,1,53*,-13,-26,119
OCCN1CCN(CC(O)COc2ccc(Cl)cc2)CC1 (stereo unspecified),50*,-7,-7,-5,106
C/C(=N\OCC(=O)Nc1nc2ccccc2s1)c1ccccc1,1,8,-15,-10,81
O=C(Cc1ccccc1)NCCS(=O)(=O)N1CCN(c2ccccc2)CC1,8,54*,1,-10,110
CC(=O)N1CCOCCOCCOCC1,10,0,-4,13,111
CCOC(=O)c1sc2nccc(N(C)C)c2c1N=CNOCc1c(F)cccc1Cl,-7,52*,-1,-12,91
O=C(CSc1nnc(NC(=O)c2ccccc2[N+](=O)[O-])s1)NC1CCCC1,-7,51*,6,20,91
CCOC(=O)c1sc(NC(=O)Nc2cccc(Cl)c2)cc1C,8,95*,-10,6,92
CCN(CC)CCN(C(=O)c1ccc2ccccc2c1)c1nc2ccc(OC)cc2s1,1,4,99*,-2,101
CCOc1cc(/C=N/NC(N)=O)cc(Br)c1OCC(=O)Nc1ccccc1C,98*,0,3,-8,105
SMILES,Platelet DG rel,SKKanGAS inh,Calb FLC,PolyA inhibitor,Yeast superoxide
Cc1cc(C)c(C(=O)C(C)OC(=O)c2ccc(Cl)nc2)cc1C (stereo unspecified),0,-5,49,2,109
Oc1ccc(-c2c(-c3ccsc3)sc3ccccc23)cc1,-2,108*,-28,-1,91
COc1cc2c(OC(C)=O)c3c(c(-c4ccc5c(c4)OCO5)c2cc1OC)C(=O)OC3,-3,2,66,6,104
CCCCN(CC)CCCNC(=O)c1cn(-c2ccc(OC)cc2)c(=O)c2ccccc12,-6,-1,2,-2,93
Cc1ccccc1-c1cc(-c2ccccc2O)n[nH]1,4,55*,-9,-42,97
Nc1[nH]n2c(=O)c3c(nc2c1N=Nc1ccc(Cl)cc1)CCCC3,7,83*,14,0,88
O=c1cc(O)c2c(=O)n(Cc3ccccc3)c3ccccc3c2o1,-3,15,?,-1,70
Cc1ccc(-n2[nH]c(C)c(/C=N/NC(=O)c3ccc([N+](=O)[O-])cc3)c2=O)c(C)c1,-3,17,103*,13,96
COc1ccc(OC)c(N/C(C)=C/C(=O)c2ccc(Br)cc2)c1,-10,-6,19,0,95
COc1ccc(NC(=O)c2cc([N+](=O)[O-])ccc2O)cc1,72*,74*,83*,-9,102
CN1CCN(c2ncnc3c2c(-c2ccccc2)cn3-c2ccc(F)cc2)CC1,-15,-10,10,-17,117
Cc1ccc(CNC(=O)C(CC(C)C)OC(=O)c2ccco2)cc1 (stereo unspecified),-12,0,8,16,99
COc1cc(/C=C/C(=O)OCC(=O)c2c(N)n(C)c(=O)n(C)c2=O)ccc1O,-4,58*,-8,0,100
CCOc1c(OC(C)=O)ccc(/C=C/c2ccc3cccc(OC(C)=O)c3n2)c1[N+](=O)[O-],9,85*,50,-16,84
COc1ccccc1N1CCN(c2ccc(-c3ccccc3)nn2)CC1,54*,5,?,-27,88
COc1ccc(C2Nc3cc(OC)ccc3-n3cccc32)cc1 (stereo unspecified),-8,-6,22,0,107
Cc1ccccc1C(=O)NNC(=S)Nc1cccc(C(F)(F)F)c1,1,-3,-1,4,100
CCOC(=O)N1CCN(Cc2nc3c(c(=O)n(C)c(=O)n3C)n2Cc2cccc3ccccc23)CC1,73*,0,8,-1,107
O=C(COC(=O)C1CC2C=CC1C2)Nc1c(Br)cc([N+](=O)[O-])cc1Br (stereo unspecified),·,·,·,·,109
Cn1cccc1Cc1nnc(SCC(=O)NCc2ccco2)n1-c1ccc(F)cc1,-2,0,-1,4,97
COC(=O)c1c(NC(=O)c2ccccc2)sc(C(N)=O)c1C,-33,0,7,?,100
